{
  "source": "PubChem BioAssay (Tox21)",
  "note": "Results filed as inconclusive are left out. Activity calls are given as the source filed them. The call rests on the fitted dose curve. On the % scale 0 is the no-effect control and ±100 the full control effect.",
  "data": [
    {"experiment": "cAMP Responsive Elements (CRE) small molecule agonists, cell-based qHTS assay (AID 1963590)", "settings": "CRE-bla HEK293T, beta-lactamase FRET ratio, 3 h; series mostly up to 92.4 µM; activation: at the top concentration", "text": "U.S. Tox21 Program National Center for Advancing Translational Sciences [NCATS] Division of Preclinical Innovation [DPI] U.S. Environmental Protection Agency [EPA] National Institutes of Environmental Health Sciences [NIEHS] National Toxicology Program [NTP] U.S. Food and Drug Administration [FDA] Tox21 Assay Overview: CREB (cyclic-AMP Responsive Element Binding Protein) is a cellular transcription factor. It binds to certain DNA sequences called cAMP Responsive Elements (CRE) and regulates the transcription of the genes. […] This cell line can be used to find agonists/antagonists of the cyclic AMP signaling pathway. The activation of the report gene under culture conditions can be detected by fluorescence intensity. This cell line has been used to screen the Tox21 10K compound library to identify agonists that induce oxidative stress.\nTox21 Assay Protocol Summary: CRE-bla Hek 293T cells were suspended in assay medium (DMEM containing 10% dialyzed FBS, 0.1 mM NEAA, 1 mM sodium pyruvate and 25 mM HEPES) and dispensed at 2,000 cells/5 uL /well into 1536-well black wall/clear bottom plates using a Multidrop Combi (ThermoFisher Scientific, Waltham, MA) dispenser. After the assay plates were incubated at 37 C/5% CO2 for 18 hrs, 23 nL of compounds dissolved in DMSO, positive controls or DMSO only was transferred to the assay plate by a pintool workstation (Kalypsys, San Diego, CA). After the plates were incubated at 37 C/5% CO2 for 3 hrs, 1 uL of LiveBLAzer B/G FRET substrate (Invitrogen, Carlsbad, CA) was added to each well using Bioraptr Flying Reagent Dispenser (FRD, Aurora Discovery, San Diego, CA). The plates were incubated at room temperature for 2 h.", "values": [
      {"smiles": "CNCCS(=O)(=O)O", "activation": "-2.02% (inactive)"},
      {"smiles": "C[C@@H]1NC(=O)[C@@H](N)CNC(=O)[C@H](C2CCNC(N)=N2)NC(=O)/C(=C/NC(N)=O)NC(=O)[C@H](CNC(=O)C[C@@H](N)CCCN)NC1=O", "note": "(stereo not given in full)", "activation": "-0.384% [at 0.349 µM] (inactive)"},
      {"smiles": "N#CCc1cccc(C(F)(F)F)c1", "activation": "1.12% (inactive)"},
      {"smiles": "N[C@H](C(=O)O)c1ccc(O)cc1", "activation": "-0.179% [at 19 µM] (inactive)"},
      {"smiles": "O=c1n(CCO)c(=O)n(CCO)c(=O)n1CCO", "Potency": "inactive"},
      {"smiles": "O=C(/C=C/c1ccccc1)OCc1ccccc1", "Potency": "inactive"},
      {"smiles": "O=c1cc(CO)occ1O", "activation": "-0.158% [at 42.5 µM] (inactive)"},
      {"smiles": "c1ccc2cc3c4ccccc4c4ccccc4c3cc2c1", "activation": "-0.237% (inactive)"},
      {"smiles": "CC(C)(C)CC(C)(C)c1ccc(O)c(-n2nc3ccccc3n2)c1", "Potency": "inactive"},
      {"smiles": "C/C(=C(\\CCO)SS/C(CCO)=C(\\C)N(C=O)Cc1cnc(C)nc1N)N(C=O)Cc1cnc(C)nc1N", "activation": "0.494% [at 42.5 µM] (inactive)"},
      {"smiles": "CCCCCCCCS", "activation": "0.871% (inactive)"},
      {"smiles": "COc1cc(/C=C/C(N)=O)cc(OC)c1OC", "activation": "0.317% [at 42.5 µM] (inactive)"},
      {"smiles": "CC(=O)N[C@@H](CC(C)C)C(=O)O", "activation": "1% [at 42.5 µM] (inactive)"},
      {"smiles": "CC(C#N)(CCC(=O)O)N=NC(C)(C#N)CCC(=O)O", "note": "(stereo not given)", "activation": "0.215% (inactive)"},
      {"smiles": "CCC(C)c1ccccc1O", "note": "(stereo not given)", "Potency": "inactive"},
      {"smiles": "COc1cccc(Br)c1", "activation": "0.121% (inactive)"},
      {"smiles": "OC[C@H]1O[C@H](O[C@H]2O[C@H](CO)[C@@H](O)[C@H](O)[C@H]2O)[C@H](O)[C@@H](O)[C@@H]1O", "activation": "-0.145% (inactive)"},
      {"smiles": "COc1cccc(OC)c1", "activation": "-0.442% (inactive)"},
      {"smiles": "NCCNCCNCCNCCN", "Potency": "inactive"},
      {"smiles": "O=C(O)CCC(=O)Nc1ccc(S(=O)(=O)Nc2nccs2)cc1", "activation": "-0.622% [at 42.5 µM] (inactive)"},
      {"smiles": "NCCOCCN", "activation": "0.0857% (inactive)"},
      {"smiles": "CC(C)(C)c1ccc(C=O)cc1", "activation": "0.116% (inactive)"},
      {"smiles": "CC(C)(C)NC[C@H](O)COc1nsnc1N1CCOCC1", "Potency": "inactive"},
      {"smiles": "C[C@@H]1CCC[C@H](C)N1CCCC(O)(c1ccccc1)c1ccccn1", "note": "(stereo not given in full)", "activation": "-1.09% [at 42.5 µM] (inactive)"},
      {"smiles": "c1ccc(CNCc2ccccc2)cc1", "activation": "0.815% (inactive)"},
      {"smiles": "Oc1ccc(Sc2ccc(O)cc2)cc1", "activation": "7.52% (inactive)"},
      {"smiles": "CSc1nnc(C(C)(C)C)c(=O)[nH]1", "activation": "0.166% (inactive)"},
      {"smiles": "O=C(O)CN(CCN(CC(=O)O)CC(=O)O)CCN(CC(=O)O)CC(=O)O", "activation": "1.22% [at 19 µM] (inactive)"},
      {"smiles": "NC(=O)c1ccccc1N", "activation": "-0.315% (inactive)"},
      {"smiles": "CCCCCCCCCCCCCCCC(=O)NCCO", "activation": "-1.48% [at 42.5 µM] (inactive)"},
      {"smiles": "Nc1c(Br)cc([N+](=O)[O-])cc1Br", "activation": "-1.21% (inactive)"},
      {"smiles": "Cc1ccc2c(ccc3ccccc32)c1", "activation": "2.07% (inactive)"},
      {"smiles": "CC(=O)[C@@]1(O)CC[C@H]2[C@@H]3CCC4=CC(=O)CC[C@]4(C)[C@H]3CC[C@@]21C", "activation": "0.326% [at 42.5 µM] (inactive)"},
      {"smiles": "C=CC(C)(O)CC/C=C(\\C)CC", "note": "(stereo not given)", "activation": "-1.48% (inactive)"},
      {"smiles": "Cc1ccc(S(=O)(=O)O)c(C)c1", "activation": "0.0659% (inactive)"},
      {"smiles": "CC(C)(C)C(=O)C(Oc1ccc(Cl)cc1)n1ccnc1", "note": "(stereo not given)", "activation": "-0.77% [at 42.5 µM] (inactive)"},
      {"smiles": "CCCN1C=CN(C)C1", "Potency": "inactive"},
      {"smiles": "C[Si](C)=O", "activation": "0.463% [at 8.39 µM] (inactive)"},
      {"smiles": "CCCc1ccccc1", "activation": "0.526% (inactive)"},
      {"smiles": "OC1CCCCCCCCCCC1", "Potency": "inactive"}
    ]}
  ]
}
